Test results published in PubChem BioAssay (EPA / NIEHS).
Active and inactive are the calls of the source. Rule for the calls: active = hit-call score of the fitted dose curve at least 0.9, where 1 is the maximum; inactive = score below 0.9.

What was measured:
[1] = read-out: Human Leukocyte Antigen - DR isotype (HLADR), HLA-DRA (gene 3122); experiment: BSK_BE3C_HLADR: BioMAP Diversity Plus: BE3C Assay for Human Leukocyte Antigen - DR isotype (HLADR) Biomarker Activity (AID 2283032); conditions: primary human bronchial epithelial cells; actives raise or lower the signal
Method in brief: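 Cell-surface HLA-DR ELISA readout at 24 h after dosing in the BE3C primary human lung bronchial epithelial system; gain or loss of signal against DMSO, with parallel sulforhodamine B staining of total protein for overt cytotoxicity.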

[2] = read-out: Monokine induced gamma interferon (MIG), CXCL9 (gene 4283); experiment: BSK_BE3C_MIG: BioMAP Diversity Plus: BE3C Assay for Monokine induced gamma interferon (MIG) Biomarker Activity (AID 2283035); conditions: primary human bronchial epithelial cells; actives raise or lower the signal
Method in brief: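 Dose cells (human primary bronchial epithelial), incubate 24 h, quantify MIG by ELISA, then fit concentration–response in both directions relative to DMSO control.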

[3] = read-out: Transforming growth factor beta 1 (TGFb1), TGFB1 (gene 7040); experiment: BSK_BE3C_TGFb1: BioMAP Diversity Plus: BE3C Assay for Transforming growth factor beta 1 (TGFb1) Biomarker Activity (AID 2283036); conditions: primary human bronchial epithelial cells; actives raise or lower the signal
Method in brief: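 ELISA readout of TGF-b1 from human lung bronchial epithelial primary cells, taken 24 h post-treatment. Gain or loss of signal fitted relative to DMSO baseline, with parallel SRB staining for overt cytotoxicity.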

[4] = read-out: Plasminogen activator inhibitor-1 (PAI1), SERPINE1 (gene 5054); experiment: BSK_BE3C_PAI1: BioMAP Diversity Plus: BE3C Assay for Plasminogen activator inhibitor-1 (PAI1) Biomarker Activity (AID 2283037); conditions: primary human bronchial epithelial cells; actives raise or lower the signal
Method in brief: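 PAI-1 was measured by ELISA in human primary bronchial epithelial cultures 24 h after chemical dosing, with cytotoxicity checked by SRB total-protein staining in parallel cultures. Activity was fitted in both directions relative to DMSO.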

[5] = read-out: urokinase plasminogen activator (uPA), PLAU (gene 5328); experiment: BSK_BE3C_uPA: BioMAP Diversity Plus: BE3C Assay for urokinase plasminogen activator (uPA) Biomarker Activity (AID 2283038); conditions: primary human bronchial epithelial cells; actives raise or lower the signal
Method in brief: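 Measured by ELISA: uPA from human primary bronchial epithelial cells 24 h after chemical treatment. Values derive from bidirectional curve fitting with DMSO serving as negative control. Total protein by SRB staining in parallel wells flagged overt cytotoxicity.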

[6] = read-out: Urokinase-type plasminogen activator receptor (uPAR), PLAUR (gene 5329); experiment: BSK_BE3C_uPAR: BioMAP Diversity Plus: BE3C Assay for Urokinase-type plasminogen activator receptor (uPAR) Biomarker Activity (AID 2283039); conditions: primary human bronchial epithelial cells; actives raise or lower the signal;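 note: cells exposed to compound for one day before measurement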
Method in brief: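 uPAR levels were measured by ELISA after 24 h compound treatment of primary human bronchial epithelial cells, fitted in both directions relative to DMSO. Parallel SRB staining served as the cytotoxicity read-out.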

[7] = read-out: Interleukin-6 (IL6), IL6 (gene 3569); experiment: BSK_CASM3C_IL6: BioMAP Diversity Plus: CASM3C Assay for Interleukin-6 (IL6) Biomarker Activity for (AID 2283040); conditions: primary human coronary artery smooth muscle cells; actives raise or lower the signal
[8] = read-out: Tissue plasminogen activator (tPA), PLAT (gene 5327); experiment: BSK_BE3C_tPA: BioMAP Diversity Plus: BE3C Assay for Tissue plasminogen activator (tPA) Biomarker Activity (AID 2283041); conditions: primary human bronchial epithelial cells; actives raise or lower the signal
Method in brief: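 tPA measured by ELISA 24 h after dosing human primary bronchial epithelial cells (BE3C system). Changes in either direction were fitted against DMSO. Parallel cultures were stained with SRB to flag overt cytotoxicity.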

[9] = read-out: Interleukin-8 (IL8), CXCL8 (gene 3576); experiment: BSK_CASM3C_IL8: BioMAP Diversity Plus: CASM3C Assay for Interleukin-8 (IL8) Biomarker Activity (AID 2283042); conditions: primary human coronary artery smooth muscle cells; actives raise or lower the signal;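 note: IL-8 protein level quantified by ELISA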
[10] = read-out: Human Leukocyte Antigen - DR isotype (HLADR), HLA-DRA (gene 3122); experiment: BSK_CASM3C_HLADR: BioMAP Diversity Plus: CASM3C Assay for Human Leukocyte Antigen - DR isotype (HLADR) Biomarker Activity (AID 2283043); conditions: primary human coronary artery smooth muscle cells; actives raise or lower the signal;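 note: cell-surface HLA-DR protein level quantified by ELISA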
[11] = read-out: Macrophage colony-stimulating factor (MCSF), CSF1 (gene 1435); experiment: BSK_CASM3C_MCSF: BioMAP Diversity Plus: CASM3C Assay for Macrophage colony-stimulating factor (MCSF) Biomarker Activity (AID 2283044); conditions: primary human coronary artery smooth muscle cells; actives raise or lower the signal;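 note: M-CSF protein amount quantified by ELISA after 24 h exposure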
[12] = read-out: Low-density lipoprotein receptor (LDLR), LDLR (gene 3949); experiment: BSK_CASM3C_LDLR: BioMAP Diversity Plus: CASM3C Assay for Low-density lipoprotein receptor (LDLR) Biomarker Activity (AID 2283045); conditions: primary human coronary artery smooth muscle cells; actives raise or lower the signal;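 note: LDLR protein level on the cell surface quantified by ELISA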
[13] = read-out: Monocyte Chemoattractant Protein-1 (MCP1), CCL2 (gene 6347); experiment: BSK_CASM3C_MCP1: BioMAP Diversity Plus: CASM3C Assay for Monocyte Chemoattractant Protein-1 (MCP1) Biomarker Activity (AID 2283046); conditions: primary human coronary artery smooth muscle cells; actives raise or lower the signal;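 note: MCP-1 level quantified by ELISA 24 h after dosing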
[14] = BSK_CASM3C_Proliferation: Cell Proliferation Assessment in the BioMAP Diversity Plus: CASM3C Assay (AID 2283047); conditions: primary human coronary artery smooth muscle cells;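 note: sulforhodamine B total protein stain as relative cell number at 560 nm; sub-confluent cells exposed 48 h before staining; fitted both ways against DMSO so gain or loss of cell number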
[15] = read-out: Monokine induced gamma interferon (MIG), CXCL9 (gene 4283); experiment: BSK_CASM3C_MIG: BioMAP Diversity Plus: CASM3C Assay for Monokine induced gamma interferon (MIG) Biomarker Activity (AID 2283048); conditions: primary human coronary artery smooth muscle cells; actives raise or lower the signal;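 note: MIG protein level measured by ELISA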
[16] = read-out: serum amyloid A (SAA), SAA1 (gene 6288); experiment: BSK_CASM3C_SAA: BioMAP Diversity Plus: CASM3C Assay for serum amyloid A (SAA) Biomarker Activity (AID 2283049); conditions: primary human coronary artery smooth muscle cells; actives raise or lower the signal;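 note: SAA protein level quantified by ELISA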
[17] = BSK_CASM3C_SRB: Viability Assessment in the BioMAP Diversity Plus: CASM3C Assay (AID 2283050); conditions: primary human coronary artery smooth muscle cells
[18] = read-out: Thrombomodulin, THBD (gene 7056); experiment: BSK_CASM3C_Thrombomodulin: BioMAP Diversity Plus: CASM3C Assay for Thrombomodulin Biomarker Activity (AID 2283051); conditions: primary human coronary artery smooth muscle cells; actives raise or lower the signal;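 note: thrombomodulin protein level measured by ELISA 24 h after dosing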
[19] = read-out: Interferon-gamma inducible Protein 10 (IP10), CXCL10 (gene 3627); experiment: BSK_BE3C_IP10: BioMAP Diversity Plus: BE3C Assay for Interferon-gamma inducible Protein 10 (IP10) Biomarker Activity (AID 2283034); conditions: primary human bronchial epithelial cells; actives raise or lower the signal
Method in brief: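 IP-10 quantified by ELISA in human primary bronchial epithelial cell cultures at 24 hours post-dosing. Gain or loss of signal fitted relative to DMSO; parallel SRB staining assessed overt cytotoxicity.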

Measured: AC50

c1ccc2occc2c1
not listed: [19]
inactive: all other assays above

O=Cc1ccccc1C=O
not listed: [7]
inactive: all other assays above

CC(=O)OC1CC(C)OC(C)O1 (stereo unspecified)
not listed: [19]
inactive: all other assays above

C/C=C/c1ccc(OC)cc1
not listed: [19]
inactive: all other assays above

CN(C)C(=O)NC1(c2ccccc2)CCN(CC[C@@]2(c3ccc(F)c(F)c3)CN(C(=O)c3ccccc3)CCO2)CC1
not listed: [19]
inactive: all other assays above

CC(C)NCC(O)c1ccc(O)c(O)c1 (stereo unspecified)
not listed: [19]
inactive: all other assays above

Cc1ccc(C(C)(C)C)c(O)c1
not listed: [19]
inactive: all other assays above

NC(=Nc1ccccc1)Nc1ccccc1
active: [11] 3.97 µM
inactive: all other assays above

CC(N)=O
inactive: all assays above

COC(=O)[C@H]1[C@H]2C[C@@H]3c4[nH]c5cc(OC)ccc5c4CCN3C[C@H]2C[C@@H](OC(=O)c2cc(OC)c(OC)c(OC)c2)[C@@H]1OC
active: [12] 8.87 µM | [14] 21.3 µM | [18] 16.9 µM
not listed: [3] | [5] | [19]
inactive: all other assays above

CSc1ccc(Oc2ccc(S(N)(=O)=O)cc2CN(C)C)cc1C
active: [14] 20 µM
not listed: [19]
inactive: all other assays above

CC(=O)CC(c1ccccc1)c1c(O)c2ccccc2oc1=O (stereo unspecified)
not listed: [19]
inactive: all other assays above

Cc1cc(Cc2ccc(N)c(C)c2)ccc1N
not listed: [16] | [19]
inactive: all other assays above

O=C1OC(c2ccc(O)cc2)(c2ccc(O)cc2)c2ccccc21
active: [1] 0.379 µM | [2] 7.79 µM | [14] 28.2 µM
not listed: [9] | [19]
inactive: all other assays above

CCCCCCC(CCCCCCCCCCC(=O)OCC(COC(C)=O)OC(C)=O)OC(C)=O (stereo unspecified)
active: [1] 10 µM | [2] 13.7 µM | [3] 7.57 µM | [4] 7.39 µM | [5] 13.2 µM | [8] 3.58 µM
not listed: [19]
inactive: all other assays above

O=[Si]=O
not listed: [19]
inactive: all other assays above
